In all, about 5,000 sequences were measured (“log2 normalized fluorescence”: median about 0.089, highest 2% from about 0.81 on). Shown is part of a subset that was picked to be rich in the highest values.

Data on 72 sequences can be found in article PMC5515408, “Sequence-specific DNA binding by MYC/MAX to low-affinity non-E-box motifs”.

The target of this experiment is MYC (p64);MAX (p21), in MYC:MAX (human;human, UniProt P01106-1;P61244-2 1-439;1-151, |). Nature of the experiment: protein-binding microarray (anti-MAX antibody); PBM: 15 mM Tris-HCl pH 7.5, 100 mM KCl, 0.075% NP40, 7.5 mM beta-mercaptoethanol, 375 ng/ul BSA, 8 ng/ul poly(dA-dT):(dA-dT), 550 ng complex, 60 min, room tempe; high values mean tight binding. The conditions noted are these: protein: recombinant;recombinant; tags: 6xHis;6xHis; copies: 1;1; label: 3' end of printed strand (linker) attached to glass slide; dsDNA, one strand shown. The method in brief: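 Recombinant His-tagged human MYC:MAX or MAX:MAX dimers (550 ng, expressed in E. coli) were incubated for 60 min at room temperature in Tris-KCl buffer, pH 7.5, with NP40, BSA and poly(dA-dT) competitor. The custom Agilent glass array held ~5000 unique 12-nt sequences, each spotted in triplicate and made double-stranded by primer extension. Bound protein was detected with anti-MAX and secondary antibodies and scanned at 543 nm. Binding is reported as log2 normalized fluorescence.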
MYC (p64);MAX (p21), in MYC:MAX, sequence (P01106 16-454, chain 1 of 2): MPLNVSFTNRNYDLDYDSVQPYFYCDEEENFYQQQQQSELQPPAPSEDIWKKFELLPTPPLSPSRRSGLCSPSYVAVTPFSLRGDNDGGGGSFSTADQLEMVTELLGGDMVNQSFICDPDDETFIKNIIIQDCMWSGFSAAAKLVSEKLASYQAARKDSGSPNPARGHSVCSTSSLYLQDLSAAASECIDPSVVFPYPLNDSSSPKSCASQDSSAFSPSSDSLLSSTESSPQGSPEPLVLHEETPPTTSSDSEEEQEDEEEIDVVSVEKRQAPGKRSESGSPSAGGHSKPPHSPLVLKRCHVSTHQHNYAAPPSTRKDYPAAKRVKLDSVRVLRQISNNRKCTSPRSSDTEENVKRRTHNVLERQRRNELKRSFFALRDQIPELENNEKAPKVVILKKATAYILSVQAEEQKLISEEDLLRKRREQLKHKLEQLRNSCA
MYC (p64);MAX (p21), in MYC:MAX, sequence (P61244 other isoform, or with tags, fused parts or gaps |, chain 2 of 2): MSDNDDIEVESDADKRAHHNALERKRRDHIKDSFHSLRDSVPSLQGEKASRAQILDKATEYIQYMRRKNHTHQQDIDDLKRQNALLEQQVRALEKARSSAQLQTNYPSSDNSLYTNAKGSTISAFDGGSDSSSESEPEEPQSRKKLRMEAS
For the sequence “CCGGCTGAGTTCCCGTATTAATAGCTAAGATTACTATATCGACG”, the binding signal is 0.0824 log2 normalized fluorescence. As for “CCGGCTGATGTTAGGTATTAATAGCTAAGATTACTATATCGACG”, the binding signal is 0.122 log2 normalized fluorescence. Turning to “CCGGCTTACACGTGCTATTAATAGCTAAGATTACTATATCGACG”, the binding signal is 1.02 log2 normalized fluorescence. With “CCGGCTGATCAAGGGTATTAATAGCTAAGATTACTATATCGACG”, the binding signal is 0.0432 log2 normalized fluorescence.

Take “CCGGCTGGCACGAGGTTTTAATAGCTAAGATTACTATATCGACG”: the binding signal is 0.697 log2 normalized fluorescence. With “CCGGCCCACACGTGGTATTAATAGCTAAGATTACTATATCGACG” the figure was 0.945 log2 normalized fluorescence. “CCGGCTGAGAGGCCGTATTAATAGCTAAGATTACTATATCGACG”: the binding signal was 0.0066 log2 normalized fluorescence. On to “CCGGCAGGCACGTGGTATTAATAGCTAAGATTACTATATCGACG”, for which the binding signal was 0.815 log2 normalized fluorescence. With “CCGGCTCTCACGTGGTATTAATAGCTAAGATTACTATATCGACG” the figure was 0.891 log2 normalized fluorescence. With “CCGGCTTACACGTGGCGTTAATAGCTAAGATTACTATATCGACG” the figure was 0.878 log2 normalized fluorescence. Under “CCGGCGGGCACGTGGGATTAATAGCTAAGATTACTATATCGACG” stands 0.986 log2 normalized fluorescence; under “CCGGCTGATGCGCAGTATTAATAGCTAAGATTACTATATCGACG”, 0.0262 log2 normalized fluorescence; under “CCGGCTGACGTTGTGTATTAATAGCTAAGATTACTATATCGACG”, 0.16 log2 normalized fluorescence. For the sequence “CCGGCTAACACGTGATATTAATAGCTAAGATTACTATATCGACG”, the binding signal is 0.646 log2 normalized fluorescence. With “CCGGCTGAATCAAAGTATTAATAGCTAAGATTACTATATCGACG” the figure was -0.00984 log2 normalized fluorescence; with “CCGGCTGAAATAGTGTATTAATAGCTAAGATTACTATATCGACG”, 0.0457 log2 normalized fluorescence. With “CCGGCTGAGGTGACGTATTAATAGCTAAGATTACTATATCGACG” the figure was 0.0346 log2 normalized fluorescence; with “CCGGCTGAAGGGGGGTATTAATAGCTAAGATTACTATATCGACG”, 0.855 log2 normalized fluorescence; with “CCGGCTGACACGTGGGATTAATAGCTAAGATTACTATATCGACG”, 0.669 log2 normalized fluorescence. With “CCGGCAGACACATGGTATTAATAGCTAAGATTACTATATCGACG” the figure was 0.834 log2 normalized fluorescence; with “CCGGCTGACAGCAAGTATTAATAGCTAAGATTACTATATCGACG”, 0.286 log2 normalized fluorescence; with “CCGGCTGACACGTGATCTTAATAGCTAAGATTACTATATCGACG”, 0.744 log2 normalized fluorescence.

As for “CCGGCAAACACGTGGTATTAATAGCTAAGATTACTATATCGACG”, the binding signal was 1.02 log2 normalized fluorescence.

Regarding “CCGGCTGACACGTGTAATTAATAGCTAAGATTACTATATCGACG”, the binding signal was 0.708 log2 normalized fluorescence. Consider “CCGGCTGAAACTGAGTATTAATAGCTAAGATTACTATATCGACG”, for which the binding signal was 0.00205 log2 normalized fluorescence. As to “CCGGCTGGCACGTGGCATTAATAGCTAAGATTACTATATCGACG”, the binding signal was 0.721 log2 normalized fluorescence. Under “CCGGCTTACACGTGTTATTAATAGCTAAGATTACTATATCGACG” stands 1.05 log2 normalized fluorescence; under “CCGGCTGACACGTGAAGTTAATAGCTAAGATTACTATATCGACG”, 0.527 log2 normalized fluorescence; under “CCGGCTGACCCGTGGTCTTAATAGCTAAGATTACTATATCGACG”, 0.399 log2 normalized fluorescence. Under “CCGGCTGACACGTGGCGTTAATAGCTAAGATTACTATATCGACG” stands 0.519 log2 normalized fluorescence; under “CCGGCTGAGTGTTAGTATTAATAGCTAAGATTACTATATCGACG”, 0.177 log2 normalized fluorescence; under “CCGGCTGAACCGCGGTATTAATAGCTAAGATTACTATATCGACG”, 0.103 log2 normalized fluorescence. Under “CCGGCTGACTGGAGGTATTAATAGCTAAGATTACTATATCGACG” stands 0.07 log2 normalized fluorescence; under “CCGGCTGCGACGTGGTATTAATAGCTAAGATTACTATATCGACG”, 0.41 log2 normalized fluorescence. In the case of “CCGGCTGCCACGTGATATTAATAGCTAAGATTACTATATCGACG”, the binding signal is 0.881 log2 normalized fluorescence. For “CCGGCTGGAGCGTGGTATTAATAGCTAAGATTACTATATCGACG”, the binding signal is 0.418 log2 normalized fluorescence. Under “CCGGCTGAAAAAGGGTATTAATAGCTAAGATTACTATATCGACG” stands -0.0246 log2 normalized fluorescence; under “CCGGCTCAGACGTGGTATTAATAGCTAAGATTACTATATCGACG”, 0.391 log2 normalized fluorescence; under “CCGGCTGACACGTGGTGTTAATAGCTAAGATTACTATATCGACG”, 0.534 log2 normalized fluorescence. With “CCGGCTTAGACGTGGTATTAATAGCTAAGATTACTATATCGACG” the figure was 0.235 log2 normalized fluorescence. Under “CCGGCAATCTAGTCTACTTAATAGCTAAGATTACTATATCGACG” stands 0.0163 log2 normalized fluorescence; under “CCGGCTGTCAAGTGGCATTAATAGCTAAGATTACTATATCGACG”, 0.1 log2 normalized fluorescence.

“CCGGCTGGCACGTGGTATTAATAGCTAAGATTACTATATCGACG”: the binding signal is 0.809 log2 normalized fluorescence. Under “CCGGCCGCCACGTGGTCTTAATAGCTAAGATTACTATATCGACG” stands 0.884 log2 normalized fluorescence. As for “CCGGCTGATGTTCTGTATTAATAGCTAAGATTACTATATCGACG”, the binding signal was 0.261 log2 normalized fluorescence. Under “CCGGCTGGCACGCGGTCTTAATAGCTAAGATTACTATATCGACG” stands 0.784 log2 normalized fluorescence. With “CCGGCTAGCACGTGGCATTAATAGCTAAGATTACTATATCGACG” the figure was 0.803 log2 normalized fluorescence; with “CCGGCTGAGGACGAGTATTAATAGCTAAGATTACTATATCGACG”, -0.00251 log2 normalized fluorescence.

Turning to “CCGGCTTACACATGCTATTAATAGCTAAGATTACTATATCGACG”, the binding signal is 0.812 log2 normalized fluorescence. Under “CCGGCTGACGCGTGATATTAATAGCTAAGATTACTATATCGACG” stands 0.675 log2 normalized fluorescence; under “CCGGCTGACACGTTGCATTAATAGCTAAGATTACTATATCGACG”, 0.792 log2 normalized fluorescence; under “CCGGCTGAACGCTAGTATTAATAGCTAAGATTACTATATCGACG”, 0.178 log2 normalized fluorescence. Under “CCGGCTGAAACCAAGTATTAATAGCTAAGATTACTATATCGACG” stands 0.0737 log2 normalized fluorescence; under “CCGGCTGACACATGGTTTTAATAGCTAAGATTACTATATCGACG”, 0.817 log2 normalized fluorescence.

For “CCGGCTTACACGTGGTTTTAATAGCTAAGATTACTATATCGACG”, the binding signal is 0.721 log2 normalized fluorescence. With “CCGGCTGACACGCGAGATTAATAGCTAAGATTACTATATCGACG” the figure was 0.438 log2 normalized fluorescence; with “CCGGCTGAGTAGTGGTATTAATAGCTAAGATTACTATATCGACG”, 0.0775 log2 normalized fluorescence; with “CCGGCTGAGGGTAGGTATTAATAGCTAAGATTACTATATCGACG”, 0.0237 log2 normalized fluorescence.

In the case of “CCGGCTGCCACGTAGTGTTAATAGCTAAGATTACTATATCGACG”, the binding signal is 0.23 log2 normalized fluorescence. “CCGGCTGGTACGTGGTCTTAATAGCTAAGATTACTATATCGACG”: the binding signal is 0.364 log2 normalized fluorescence.

Consider “CCGGCAGACACTTGGTATTAATAGCTAAGATTACTATATCGACG”, for which the binding signal is 0.421 log2 normalized fluorescence. With “CCGGCTGAGGTTTGGTATTAATAGCTAAGATTACTATATCGACG” the figure was -0.0536 log2 normalized fluorescence; with “CCGGCTGACACGTGATTTTAATAGCTAAGATTACTATATCGACG”, 0.626 log2 normalized fluorescence; with “CCGGCTGATGTAATGTATTAATAGCTAAGATTACTATATCGACG”, 0.000857 log2 normalized fluorescence. Under “CCGGCTGAAGGCCCGTATTAATAGCTAAGATTACTATATCGACG” stands 0.0982 log2 normalized fluorescence; under “CCGGCTGACGACACGTATTAATAGCTAAGATTACTATATCGACG”, 0.2 log2 normalized fluorescence. Under “CCGGCTGAATTACTGTATTAATAGCTAAGATTACTATATCGACG” stands 0.0701 log2 normalized fluorescence; under “CCGGCGAGCACGTGGTATTAATAGCTAAGATTACTATATCGACG”, 0.525 log2 normalized fluorescence. As for “CCGGCTGAAACAACGTATTAATAGCTAAGATTACTATATCGACG”, the binding signal is 0.159 log2 normalized fluorescence. Consider “CCGGCTGACCACATGTATTAATAGCTAAGATTACTATATCGACG”, for which the binding signal was 0.581 log2 normalized fluorescence. Under “CCGGCAGACACGAGGTTTTAATAGCTAAGATTACTATATCGACG” stands 0.64 log2 normalized fluorescence; under “CCGGCTGTCACGTGTTCTTAATAGCTAAGATTACTATATCGACG”, 0.848 log2 normalized fluorescence.
